# High-throughput results (PubChem)
# Rows were chosen to be rich in hits. Some 21% of all compounds tested hit in one or more screens of this group.
# Pf growth 48h: inhibits P. falciparum growth in the first generation, 48 h; AID 504832; Potency, µM (doses to about 28.7 µM), actives largely listed as inhibitors; actives 5.9% (n = 310,000); P. falciparum luciferase growth in erythrocytes, 48 h
#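 Firefly luciferase activity from engineered P. falciparum reports growth; inhibitors lower the luminescent signal. Cultures contained 2% hematocrit erythrocytes at 0.1% final parasitemia.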
# SARS PLP yeast: inhibitors of SARS-CoV papain-like protease in yeast | actives 0.19% (n = 330,000) | S. cerevisiae expressing SARS-CoV PLpro, growth rescue | AID 485353 | Potency, µM (doses to about 32.9 µM), hits mostly activators; calls by dose curve; note: nearly all actives have a fitted effect of over 55% in size
# CHX counter: counter-screen for Shiga toxin inhibitors: cycloheximide protein synthesis inhibition. AID 2314. max response, %. cell reporter, cycloheximide protein synthesis inhibition counterscreen. actives 12% (n = 300,000); in the data active = max response mostly above about 13%, no sharp cut-off; inactive = mostly below about 14%; note: read at 38.3 µM for the half of the compounds with a filed dose
# Shiga inhibitor: blocks Shiga toxin action in Vero cells. AID 2315. Vero cells, Shiga toxin protein synthesis inhibition reporter. inhibition, % at 38.7 µM. actives 9.2% (n = 290,000); in the data active = inhibition mostly above about 28%, no sharp cut-off; inactive = mostly below about 43%
# NS1 function inh: blocks influenza NS1 protein function; Potency, µM (highest dose often 46.1 µM); actives 0.4% (n = 270,000); AID 2326; calls by dose curve; note: actives are rising curves; nearly all actives have a fitted effect of over 50% in size
#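 OD600 was taken as the measure of yeast growth restored by compound in an NS1-expressing S. cerevisiae strain. Cells had been washed out of glucose medium and diluted 1:100 into galactose -URA medium, pH 6.0.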
# Pf growth 96h: P. falciparum growth inhibition at 96 hours; P. falciparum luciferase reporter growth, 96 h; Potency, µM (doses to about 28.7 µM), actives largely listed as inhibitors; actives 6.9% (n = 320,000)
#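 Two-generation exposure (96 h) targets delayed-death phenotype. Reporter parasites carrying integrated firefly luciferase, in red cells at 2% hematocrit and 0.05% parasitemia final, kept at 37 C, 5% CO2; luminescence loss indicates inhibition.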
# Numbers stand for hits; i = inactive; ? = inconclusive; nt = not tested or not shown; [ ] = dose if it differs, or a comment. Unless noted, calls come from the whole dose curve; as a rule, active = well fitted inhibition curve with a large enough effect; inconclusive = small, poorly fitted or top-dose-only effect, or another doubt; inactive = no such curve, though single readings can be large or run the other way.
SMILES,Pf growth 48h,SARS PLP yeast,CHX counter,Shiga inhibitor,NS1 function inh,Pf growth 96h
O=C(O)CCCN=Cc1c(O)c2ccccc2oc1=O,i,i,i,i,nt,10µM
O=C(COC(=O)/C=C/c1ccc(C(F)(F)F)cc1)NCC1CCCO1 (stereo not given),?,i,nt,nt,nt,i
CN(C)c1nccc(N(Cc2ccccc2)Cc2ccccc2)c1C#N,?,i,36,94,i,i
C[C@](O)(c1ccccc1)c1nccc2ccccc12,nt,nt,nt,nt,i,nt
Cc1ccc(NC(=O)CSc2nnc(-c3cccs3)o2)cc1S(=O)(=O)N(C)C,i,i,27,117,i,i
CC(C(=O)Nc1ccc2c(c1)OCO2)N(C)CC(=O)Nc1ccccc1Cl (stereo not given),nt,i,nt,nt,nt,nt
O=C(Nc1nccs1)c1cccc(NC(=O)C2CC2)c1,i,i,i,i,i,13µM
O=C(CSc1ccccc1)N1CCCC(Nc2ccccc2)C1 (stereo not given),i,i,i,i,i,i
CN(C(=O)Cn1nc(Cl)ccc1=O)C1CCCN(Cc2ccccc2F)C1 (stereo not given),i,i,i,i,i,i
COC(=O)c1ccc2[nH]c(C(C)(C)O)c(C)c2c1,i,i,23,40,i,i
O=C(c1cn2ccccc2n1)N1CCCC(Nc2ccc(F)c(F)c2)C1 (stereo not given),?,i,i,i,i,?
CC(=O)Nc1ccc(-c2nc3ccccc3c(=O)o2)cc1,i,i,i,i,i,?
CCCc1ncc(C(=O)c2ccc(OC)cc2)n1C,i,i,i,41.6,i,i
CC(C)c1ccc(S(=O)(=O)N2CCN(C(C)C(=O)N3CCCC3)CC2)cc1 (stereo not given),?,i,nt,nt,nt,11.7µM
NC(=O)CC[C@@H]1NC(=O)[C@@H]2CCCN2C(=O)c2cc([N+](=O)[O-])cc(I)c2NCCCC[C@@H](C(=O)NC(CC(=O)O)C(N)=O)NC1=O (stereo not given in full),i,i,i,i,i,i
CC(NC(=O)Cn1cc(Br)c([N+](=O)[O-])n1)c1ccccc1 (stereo not given),?,i,i,nt,i,?
N#Cc1c(NCCN)nc(-c2ccco2)c2c1CCCC2,nt,i,i,i,i,?
O=C(N/N=C/c1c(O)ccc2ccccc12)c1cccc(C(F)(F)F)c1,3.7µM,4µM,i,i,i,2.6µM
CCCN(CC(=O)Nc1ccccc1C)C(=O)c1ccc(COc2ccccc2)cc1,?,i,30.1,85.1,i,i
CCNC(=S)NNC(=O)c1cc(-c2cccc(C)c2)nc2ccccc12,i,i,20.9,i,i,?
COc1ccccc1NC(=O)Cc1noc(CSc2nnc(C)n2C)n1,?,i,i,i,i,?
NC(=O)c1ccc2c(c1)OCCO2,i,i,i,i,i,i
COC(=O)c1cc(S(=O)(=O)NCC2CCN(Cc3cc(C)ccc3C)CC2)c[nH]1,i,i,i,i,i,i
O=S(=O)(NCc1csc(-c2ccccc2)n1)c1ccc(Cl)s1,i,i,i,i,i,?
COc1cc(-c2noc(C)c2C(=O)NCCc2cccs2)cc(OC)c1OC,nt,i,nt,nt,nt,nt
SMILES,Pf growth 48h,SARS PLP yeast,CHX counter,Shiga inhibitor,NS1 function inh,Pf growth 96h
C/C(=N\N1C(C)CCCC1C)c1ccccc1O (stereo not given),i,i,i,i,i,i
COc1ccc2[nH]c(-c3ccc(C)cc3)cc(=O)c2c1,i,i,32,i,i,i
O=C(CC(c1ccccc1)c1cc(Br)ccc1O)N1CCCC1 (stereo not given),?,i,i,i,i,i
N#CCC(=O)Nc1ccc(C(=O)NNC(=O)CCN2CCN(c3ccccc3)CC2)cc1,?,i,nt,nt,nt,?
Cc1ccccc1Nc1nc(N)nc(-c2oc3ccccc3c2C)n1,i,i,64,122,i,i
COc1cccc2c1C(=O)C=C(C)C2=O,?,i,i,i,i,15µM
CCN(CC)C(=O)Cn1nnc(-c2ccc(S(C)(=O)=O)cc2)n1,i,i,i,i,i,i
Cc1ccnc(NC(=O)CCS(=O)(=O)c2ccccc2)c1,i,?,18,i,i,i
c1ccc2c(c1)NC1(CCCCCC1)n1c-2nc2ccccc21,i,i,34,77,i,nt
Cc1ccc(-c2nnn(CC(=O)N(Cc3ccccc3)C(C(=O)NC(C)(C)C)c3ccncc3)n2)o1 (stereo not given),?,i,i,i,i,i
COC(=O)c1cccc(NC(=O)Cc2nc(-c3ccccc3)sc2-c2ccc(C)cc2)c1,?,i,i,i,i,i
CC1CCCCN1c1nc(-c2ccncc2)nc2ccccc12 (stereo not given),8.3µM,i,i,i,i,i
CCOc1ccc(NC(=O)Nc2nc(SCC)ns2)cc1,i,i,i,i,i,4.15µM
CN(C)S(=O)(=O)c1ccc(NC(=O)COc2ncnc3sccc23)cc1,i,i,i,i,nt,i
COc1cc(NS(=O)(=O)c2ccc(C)cc2)c2ncccc2c1,2.33µM,i,i,i,i,i
O=C(COC(=O)C12CC3CC(CC(O)(C3)C1)C2)Nc1ccc(Br)cc1F,i,i,nt,nt,nt,i
N#Cc1cc(S(=O)(=O)c2ccccc2)c(N)[nH]c1=O,3.7µM,i,i,i,i,?
CCOc1ccc(C(=O)Nc2cccc3ncccc23)cc1Cl,i,i,i,nt,i,?
CC1C/C(=N\NC(=O)c2cccnc2)CC(C)(C)C1 (stereo not given),i,i,17.7,i,nt,i
Cc1sc2ncnc(N3CCC(C(=O)Nc4nc(-c5cccs5)cs4)CC3)c2c1C,?,i,nt,nt,nt,10.4µM
O=C(Nc1ccon1)c1ccc2c(c1)OCO2,i,i,43,31,i,nt
Cc1ccn2cc(-c3ccc4c(c3)NC(=O)CO4)nc2c1,i,i,i,75.2,nt,i
COc1cc(S(=O)(=O)Nc2ccccc2N2CCCCC2)ccc1NC(C)=O,i,i,nt,nt,nt,?
COc1ccc2occ(C(=O)c3ccccc3)c2c1,i,i,38,66,nt,i
Cc1[nH]c2ccccc2c1/C=N/NC(=O)c1ccc(N)cc1,i,i,i,i,i,i
CCCCCC(=O)Nc1cc(S(=O)(=O)N2CCOCC2)ccc1N1CCN(C)CC1,i,i,i,i,i,i
CCCc1cc(=O)[nH]c(SCCCCN2C(=O)c3ccccc3C2=O)n1,i,i,i,i,nt,i[5.75 µM]
